Screening results as filed in PubChem BioAssay.
An excerpt weighted towards active compounds, which were near 9.4% of everything screened.
FLuc counter = inhibits or activates purified firefly luciferase, miR-21 counter-screen | Potency, µM (top dose mostly 57.5 µM), without a hit: at the top dose activity change, negative = inhibition, usual class: inhibitors | AID 588342 | hit rate 6.9% among 360,000 | purified FLuc, Km substrates, luminescence inhibition | P08659;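 note: plate controls were vehicle for no effect and reference inhibitor for full effect; nearly all actives have a fitted effect of over 55% in size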
Target sequence (P08659 whole entry, looked up): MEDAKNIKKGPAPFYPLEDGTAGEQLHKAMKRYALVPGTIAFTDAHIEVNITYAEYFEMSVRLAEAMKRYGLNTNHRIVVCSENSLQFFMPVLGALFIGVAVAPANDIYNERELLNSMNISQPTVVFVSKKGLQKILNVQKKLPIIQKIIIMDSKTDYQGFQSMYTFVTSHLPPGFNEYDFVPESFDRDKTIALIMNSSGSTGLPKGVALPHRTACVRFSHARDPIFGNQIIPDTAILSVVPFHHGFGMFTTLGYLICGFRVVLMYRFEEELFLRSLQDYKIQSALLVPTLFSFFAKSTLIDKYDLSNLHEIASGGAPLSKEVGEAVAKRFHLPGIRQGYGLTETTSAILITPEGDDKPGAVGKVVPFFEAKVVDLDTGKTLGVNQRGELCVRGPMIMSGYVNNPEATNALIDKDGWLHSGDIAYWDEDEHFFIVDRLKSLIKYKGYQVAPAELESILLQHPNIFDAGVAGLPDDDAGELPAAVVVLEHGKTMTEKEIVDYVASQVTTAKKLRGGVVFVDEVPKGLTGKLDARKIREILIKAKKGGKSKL
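Purified P. pyralis luciferase, 10 nM final, with Km-level 10 uM D-luciferin and 10 uM ATP in 50 mM Tris acetate pH 7.5, 10 mM Mg acetate, 0.01% Tween-20, 0.05% BSA; 6-point qHTS titration about 60 µM downward; luminescence read.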
SMN2 splice enh = SMN2 splice variant enhancement | HEK293 SMN2-luciferase splicing reporter, luminescence, 30-36 h | Potency, µM (top dose mostly 46.1 µM), without a hit: top-dose activity change, positive = activation, hits mostly activators | hit rate 2.8% among 210,000 | AID 1458; note: % of control where 0% means no effect; nearly all actives have a fitted effect of over 55% in size
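qHTS luciferase splicing reporter: luminescence rises when SMN2 exon 7 is included in transfected HEK293 cells. Compound exposure lasted 30-36 h at 37C, with 4.5 mM final sodium butyrate as control, followed by a ONE-Glo read.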
Rab9 promoter act = activators of Rab9 promoter. hit rate 2.8% among 320,000. Potency, µM (highest dose often 9.22 µM), for inactives: top-dose activation, negative = inhibition, most hits filed as activators. Huh7 Rab9 promoter-luciferase reporter, luminescence, 24 h. AID 485297; note: % of control where 0% means no effect; nearly all actives have a fitted effect of over 60% in size
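Stable Rab9-luc Huh7, 1500 cells/well, 2 h settle; cmpd in DMSO, 24 h, 37 °C/5% CO2; luciferase reagent 10 min RT; luminescence.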
ELG1 DNA repair = inhibitors of ELG1-dependent DNA repair in HEK293T cells; HEK293T ELG1-luciferase reporter, luminescence, 16 h; DNA damage induced by 5-fluorouridine; Potency, µM (doses to about 46.1 µM), for inactives: at the top dose activity change, negative = inhibition, most hits filed as inhibitors; hit rate 2.3% among 330,000; note: % is set by controls: 0 for no effect and ±100 for the full control effect; nearly all actives have a fitted effect of over 55% in size
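Reporter activity after DNA damage by 5-fluorouridine is monitored. Compound-treated cells incubate 16 hr at 37 °C, then ONE-Glo is added for 30 min before luminescence reading.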
ELG1 genotoxic = induces genotoxicity in HEK293T cells with luciferase-tagged ELG1; hit rate 1.3% among 330,000; Potency, µM (series often up to 46 µM), inactives show at the highest dose activity change, positive = activation, most hits filed as activators; HEK293T ELG1-luciferase reporter, luminescence, 16 h; note: % of control where 0% means no effect; nearly all actives have a fitted effect of over 60% in size
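Luminescence read-out: rising ELG1-luciferase signal, reflecting elevated ELG1 protein under genetic stress, flags genotoxic compounds. Cells were treated for 16 hr at 37 °C before ONE-Glo detection.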
NPC1 promoter act = NPC1 promoter activation. Huh7 NPC1 promoter luciferase reporter, 24 h. Potency, µM (titrated, usually from 9.22 µM), for inactives: top-dose activation, hits mostly activators. hit rate 2.4% among 320,000. AID 485313; note: % of control where 0% means no effect; nearly all actives have a fitted effect of over 60% in size
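Stable NPC1-promoter luciferase Huh7 line; cpd (DMSO) 24 h, 37 °C, 5% CO2; Amplite luciferase reagent 10 min RT; luminescence readout. qHTS format.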
ELG1 FLuc counter = luciferase inhibition in cell-free luciferin readout for ELG1 hits; shares compounds with ELG1 DNA repair; cell-free firefly luciferase luminescence counter-screen, ViewLux; Potency, µM (highest dose often 46.1 µM), for inactives: at the highest dose activity change, negative = inhibition, most hits filed as inhibitors; hit rate 3% among 350; AID 624247; note: % is set by controls: 0 for no effect and ±100 for the full control effect
ELG1 Luc conf = human ELG1 repair inhibition, luciferase-tagged ELG1 confirmation; HEK293T ELG1-luciferase levels, luminescence; cells co-treated with 5-fluorouridine; hit rate 68% among 670; Potency, µM (series often up to 46.1 µM), for inactives: at the highest dose activity change, negative = inhibition, most hits filed as inhibitors; AID 624248; shares compounds with ELG1 DNA repair; note: % is set by controls: 0 for no effect and ±100 for the full control effect; nearly all actives have a fitted effect of over 55% in size
ELG1 MMS Luc = confirmation of human ELG1 repair inhibitors, MMS stimulated | shares compounds with ELG1 DNA repair | HEK293T luciferase-tagged ELG1 level, MMS stimulated | Potency, µM (doses to about 46.1 µM), for the others: at the top dose activity change, negative = inhibition, usual class: inhibitors | hit rate 53% among 670 | AID 624249; note: % is set by controls: 0 for no effect and ±100 for the full control effect; nearly all actives have a fitted effect of over 60% in size
ELG1 5-FU = confirmation of ELG1 repair inhibitors: viability with 5FU; shares compounds with ELG1 DNA repair; cell viability with 5-FU, ELG1-dependent repair; Potency, µM (series often up to 46.1 µM), without a hit: at the top dose activity change, negative = viability loss, hits mostly cytotoxic; 670 tested, under 10 active; AID 624250;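 note: ELG1-luc HEK293T cells cotreated with 5-fluorouridine at 10 µM final; viability measured 16 h after compound addition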
ELG1 MMS cell = confirmation of ELG1 repair inhibitors: viability with MMS | hit rate 33% among 670 | shares compounds with ELG1 DNA repair | AID 624251 | Cell viability with MMS, ELG1-dependent DNA repair | Potency, µM (doses to about 46.1 µM), for inactives: at the top dose activity change, negative = viability loss, hits mostly cytotoxic;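 note: ELG1-luc HEK293T cells co-treated with 10 µM MMS; viability read 16 h after compound addition; % is set by controls: 0 for no effect and ±100 for the full control effect; nearly all actives have a fitted effect of over 60% in size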
Cell viab unstim = counter-screen for ELG1 repair inhibitors: unstimulated cell viability. hit rate 8% among 900. Potency, µM (doses to about 45.9 µM), inactives show top-dose activity change, negative = loss of viability, actives largely listed as cytotoxic. cell viability counter-screen, unstimulated, luminescence. shares compounds with ELG1 DNA repair. AID 624252;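 note: compound exposure lasted 16 hours before reading; % is set by controls: 0 for no effect and ±100 for the full control effect; nearly all actives have a fitted effect of over 55% in size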
FLuc biochem = counter-screen for ELG1 repair inhibitors: firefly luciferase inhibition; shares compounds with ELG1 DNA repair; purified firefly luciferase, luminescence counter-screen; Potency, µM (titrated, usually from 57.5 µM), for inactives: top-dose activity, negative = inhibition, actives largely listed as inhibitors; hit rate 10% among 350; note: % is set by controls: 0 for no effect and ±100 for the full control effect
An asterisk follows results filed as active; [ ] = dose if it differs, or a comment. Calls come from the whole dose curve; as a rule, active = well fitted curve in the direction sought with a large enough effect; inconclusive = small, poorly fitted or top-dose-only effect, or another doubt; inactive = no such curve, though single readings can be large; an effect the other way counts as inactive or inconclusive. Potency is the fitted concentration of half-maximal effect.

Results for COc1ccc(NC(=O)c2sc3ncnc(N4CCN(c5ccccn5)CC4)c3c2C)cc1Cl ?
FLuc counter: -4%; Rab9 promoter act: -15%; ELG1 DNA repair: 2.6µM*; ELG1 genotoxic: -10%; NPC1 promoter act: -8%; ELG1 FLuc counter: 4%; ELG1 Luc conf: 5.6µM*; ELG1 MMS Luc: 13µM*; ELG1 5-FU: -7%; ELG1 MMS cell: inconclusive; Cell viab unstim: inconclusive; FLuc biochem: -3%

What do the screens show for `O=C(COc1ccc(Cl)cc1)Nc1cccc(-c2ccc3nncn3n2)c1`?
FLuc counter: inconclusive; SMN2 splice enh: -18%; Rab9 promoter act: -3%; ELG1 DNA repair: 10%; ELG1 genotoxic: 2%; NPC1 promoter act: -4%

How did COc1ccccc1CN1CCN(C2CCN(C(=O)NC(C)C)CC2)C(=O)C1=O do in these assays?
FLuc counter: 1%

Results for COc1ccc(C(=O)c2cnc(/N=C/N(C)C)s2)cc1 ?
FLuc counter: inconclusive; SMN2 splice enh: inconclusive; Rab9 promoter act: 26%; ELG1 DNA repair: inconclusive; ELG1 genotoxic: 11%; NPC1 promoter act: 13%

Results for COc1ccc(NC(=O)C2CCN(c3ncnc4c3nc3n4CCCCC3)CC2)cc1Cl ?
FLuc counter: -3%; Rab9 promoter act: -5%; ELG1 DNA repair: 1.8µM*; ELG1 genotoxic: -1%; NPC1 promoter act: -4%; ELG1 FLuc counter: 7%; ELG1 Luc conf: 3.2µM*; ELG1 MMS Luc: inconclusive; ELG1 5-FU: inconclusive; ELG1 MMS cell: inconclusive; Cell viab unstim: inconclusive; FLuc biochem: -4%

What do the screens show for `Cc1cc(NC(=O)c2ccc(Br)o2)ccc1NC(=O)c1ccco1`?
FLuc counter: inconclusive; Rab9 promoter act: 17%; ELG1 DNA repair: inconclusive; ELG1 genotoxic: inconclusive; NPC1 promoter act: 9%

What do the screens show for `CCOC(=O)C1CCN(c2cc3c(cc2NC(=O)c2ccccc2Br)n(C)c(=O)n3C)CC1`?
FLuc counter: 2%; Rab9 promoter act: -4%; ELG1 DNA repair: 9.2µM*; ELG1 genotoxic: -8%; NPC1 promoter act: 2%; ELG1 FLuc counter: 0%; ELG1 Luc conf: 7.9µM*; ELG1 MMS Luc: inconclusive; ELG1 5-FU: inconclusive; ELG1 MMS cell: 7%; Cell viab unstim: -1%; FLuc biochem: 0%

How did O=C(COc1ccccc1F)Nc1ccc(-c2nc3ccccc3s2)cc1 do in these assays?
Rab9 promoter act: 0.63µM*; NPC1 promoter act: 0.89µM*; ELG1 FLuc counter: 69%; Cell viab unstim: -16%; FLuc biochem: inconclusive

What do the screens show for `CCN(CC)C(=O)Cn1c(=O)n(-c2ccc(OC)cc2OC)c(=O)c2c(C)c(C(=O)N(CC)CC)sc21`?
FLuc counter: 2%

How did CCOc1ccc(C(C(=O)NCC2CCCO2)N(Cc2cccs2)C(=O)c2snc(C(N)=O)c2N)cc1 (centres undefined) do in these assays?
FLuc counter: 3%; Rab9 promoter act: 0%; ELG1 DNA repair: 4.6µM*; ELG1 genotoxic: -15%; NPC1 promoter act: -2%; ELG1 Luc conf: 7.9µM*; ELG1 MMS Luc: 7.9µM*; ELG1 5-FU: -12%; ELG1 MMS cell: inconclusive; Cell viab unstim: inconclusive

Results for CCc1ccccc1NC(=O)Cn1ccn(-c2cc(C)cc(C)c2)c(=O)c1=O ?
FLuc counter: -13%

How did CCOc1ccc(NC(=O)CCCn2c(C)c3cnn(-c4ccccc4)c(=O)c3c2C)cc1 do in these assays?
FLuc counter: -2%; SMN2 splice enh: -6%

How did Cc1ncoc1C(=O)NC1CCCc2c1cnn2-c1ccc(C(C)(C)C)cc1 (centres undefined) do in these assays?
FLuc counter: -23%; Rab9 promoter act: -34%; ELG1 DNA repair: 1.3µM*; ELG1 genotoxic: 9%; NPC1 promoter act: -26%; ELG1 Luc conf: inconclusive; ELG1 MMS Luc: 0.79µM*; ELG1 5-FU: -6%; ELG1 MMS cell: 0.79µM*; Cell viab unstim: 8.9µM*

Results for COc1cccc2sc(Nc3nc(-c4ccncc4)cs3)nc12 ?
FLuc counter: -15%; SMN2 splice enh: -5%; Rab9 promoter act: -7%; ELG1 DNA repair: inconclusive; ELG1 genotoxic: 6%; NPC1 promoter act: -30%

How did O=C(c1cc(Cl)nc2ccccc12)N1CCN(S(=O)(=O)c2cccc(F)c2)CC1 do in these assays?
FLuc counter: 1%; Rab9 promoter act: 2%; ELG1 DNA repair: 1%; ELG1 genotoxic: -11%; NPC1 promoter act: 2%

Results for S=C(c1ccc(-c2cc(Cl)ccc2Cl)o1)N1CCOCC1 ?
FLuc counter: inconclusive; SMN2 splice enh: -16%; Rab9 promoter act: -3%; ELG1 DNA repair: -13%; ELG1 genotoxic: 0%; NPC1 promoter act: 1%

What do the screens show for `CCN(CC)Cc1c(O)ccc2c([N+](=O)[O-])c(C)n(-c3ccc(OC)cc3)c12`?
FLuc counter: inconclusive; SMN2 splice enh: -19%; Rab9 promoter act: -4%; ELG1 DNA repair: 2.3µM*; ELG1 genotoxic: -14%; NPC1 promoter act: 1%; ELG1 Luc conf: 4µM*; ELG1 MMS Luc: inconclusive; ELG1 5-FU: -7%; ELG1 MMS cell: -9%; Cell viab unstim: -14%
